# Experimental data: PubChem BioAssay (Tox21)
# Records with an inconclusive call do not appear. The source made the active and inactive calls. Calls follow the shape of the dose curve; as a rule, active = well fitted cell-killing curve with a large enough effect in the repeat runs; inconclusive = weak or mixed curves; inactive = flat fitted curve, though single readings scatter.
# Experiment: qHTS RealTime-Glo MT Cell Viability Assay in HepG2 cells - 32 hour (AID 1224877); also: nearly all actives have a fitted effect of over 55% in size
# Conditions: RealTime-Glo luminescence; series mostly up to 76.8 µM; activity change, negative = cytotoxic: at the top concentration
# From the text: U.S. Tox21 Program National Center for Advancing Translational Sciences [NCATS] NIH Chemical Genomics Center [NCGC] U.S. Environmental Protection Agency [EPA] National Institutes of Environmental Health Sciences [NIEHS] National Toxicology Program [NTP] U.S. Food and Drug Administration [FDA] Tox21 Assay Overview: Measure of cell viability is critical in the cell-base assay. Analysis of cell viability is necessary for the characterization of cell responses to cytotoxic drugs and environmental stress. A RealTime-Glo MT Cell Viability Assay to monitor cell viability in real time of continues cell culture during 40 hours of compound treatment was used to screen Tox21 10K library compounds in HepG2 cells. The RealTime-Glo MT Cell Viability Assay is a nonlytic, homogeneous, bioluminescent method to measure cell viability in real time using a simple, plate-based method. The assay involves adding NanoLuc luciferase and a cell-permeant prosubstrate to cells in culture. Viable cells reduce the proprietary prosubstrate to generate a substrate for NanoLuc luciferase. This substrate diffuses from cells into the surrounding culture medium, where it is rapidly used by the NanoLuc Enzyme to produce a luminescent signal. The signal correlates with the number of viable cells, making the assay well suited for cytotoxicity studies.
# Tox21 Assay Protocol Summary: The mixture of HepG2 cell suspension and reagents were dispensed at 600cells/6 ul/well in 1536-well tissue culture treated black solid bottom plates using a Multidrop dispenser. After the assay plates were incubated at a 37 C/5% CO2 incubator for 5 hours, 23 nL of compounds dissolved in DMSO, positive and negative controls was transferred to the assay plate by a pintool work station. The plates were incubated at 37 C for 40 hours. The luminescence intensity were measured at 0h, 8h, 16h, 24h, 32h and 40h time points using ViewLux plate reader during compound treatment.
# % is scaled to controls: 0 for no effect and ±100 for the full control effect; potency is read from the fitted curve at half-maximal effect.
SMILES,"activity change, negative = cytotoxic",Potency
CCCCCCCCCCCCOCCOS(=O)(=O)O,0.892% (inactive),
NCCCN1CCN(CCCN)CC1,0.132% (inactive),
Cc1c[nH]c(=S)[nH]c1=O,0.225% (inactive),
C[C@]12CCC(=O)C=C1CC[C@@H]1[C@@H]2CC[C@@]2(C)[C@H]1CC[C@]2(O)C(=O)CO,-5.93% [at 35.3 µM] (inactive),
CCCNC(C)(C)COC(=O)c1ccccc1,5.5% [at 35.3 µM] (inactive),
C[C@@H]1CN(c2c(F)c(N)c3c(=O)c(C(=O)O)cn(C4CC4)c3c2F)C[C@H](C)N1,1.06% [at 15.8 µM] (inactive),
Cc1c(-c2ccccc2)oc2c(C(=O)OCCN3CCCCC3)cccc2c1=O,-1.78% [at 35.3 µM] (inactive),
c1ccc(CN(CC2=NCCN2)c2ccccc2)cc1,-2.77% [at 35.3 µM] (inactive),
CCN(CC)CCNC(=O)COc1ccc(Cl)cc1,1.65% [at 35.3 µM] (inactive),
CCOC(=O)CS,6.07% (inactive),
Cc1cc2c(s1)Nc1ccccc1N=C2N1CCN(C)CC1,-1.27% [at 35.3 µM] (inactive),
COC(=O)C(C)O (stereo not given),-0.578% (inactive),
CCCCC(=O)O[C@]1(C(=O)CO)[C@H](C)C[C@H]2[C@@H]3CCC4=CC(=O)C=C[C@]4(C)[C@@]3(F)[C@@H](O)C[C@@]21C,-4.09% [at 35.3 µM] (inactive),
CN(C)CC[C@@H](c1ccc(Cl)cc1)c1ccccn1,-0.678% [at 35.3 µM] (inactive),
CCN(CCCc1ccccc1)CCCc1ccccc1,-9.68% [at 35.3 µM] (inactive),
Cn1cnc2c(F)c(Nc3ccc(Br)cc3Cl)c(C(=O)NOCCO)cc21,,535 nM (active)
CCCCCCCCCC/C=C/C#N,-5.29% (inactive),
CC(C)=CCCC(C)CCOC=O (stereo not given),0.547% (inactive),
C[C@@H]1CN(c2c(F)c(F)c3c(=O)c(C(=O)O)cn(C4CC4)c3c2F)C[C@H](C)N1,0.371% [at 15.8 µM] (inactive),
ClC(Cl)Cl,4.9% (inactive),

SMILES,"activity change, negative = cytotoxic",Potency
CC1=C(CC(=O)O)c2cc(F)ccc2/C1=C\c1ccc(S(C)(=O)=O)cc1,-2.77% [at 35.3 µM] (inactive),
CCCCCCn1c(=O)c2c(ncn2C)n(C)c1=O,-11.4% [at 35.3 µM] (inactive),
CCN(O)CC,-0.729% (inactive),
CN(C)C(=O)NC1(c2ccccc2)CCN(CCC[C@]2(c3ccc(Cl)c(Cl)c3)CCCN(C(=O)c3ccccc3)C2)CC1,-9.2% [at 15.8 µM] (inactive),
CCCc1c2oc(C(=O)O)cc(=O)c2cc2c(=O)cc(C(=O)O)n(CC)c12,-0.406% [at 35.3 µM] (inactive),
Oc1ccccc1C=NCc1ccccc1,1.15% [at 35.3 µM] (inactive),
CC(C)(C)C1CCCCC1=O (stereo not given),-0.846% (inactive),
CC(C)C[C@H](NC(=O)OCC1c2ccccc2-c2ccccc21)C(=O)O,0.324% (inactive),
CCCCC1CCC(=O)O1 (stereo not given),0.715% (inactive),
CCC/C=C/CO,1.68% (inactive),
C=CCCC=C,6.65% (inactive),
CCCC1CCC(=O)O1 (stereo not given),-1.12% (inactive),
Cc1ccc(C(C)C)cc1O,-1.48% (inactive),
Cc1nc(-c2ccccn2)ncc1C(=O)Nn1cc(C)c2cc(F)ccc21,-9.95% (inactive),
CC1=C(O)C(=O)OC1C (stereo not given),3.69% (inactive),
CS(=O)(=O)c1ccc([C@@H](O)[C@@H](CF)NC(=O)C(Cl)Cl)cc1,3.44% [at 35.3 µM] (inactive),
CN1CCC[C@@H]1Cc1c[nH]c2ccc(CCS(=O)(=O)c3ccccc3)cc12,0.217% [at 35.3 µM] (inactive),
O=C1C=CC(=O)O1,2.01% (inactive),
CCCCNc1ccc(C(=O)OCCN(CC)CC)cc1,-1.13% [at 35.3 µM] (inactive),
N#CSCC(=O)O,2.89% [at 35.3 µM] (inactive),
